By inhibition is commonly meant the change of the read-out against control, counted positive when it falls.

The values that follow come from ChEMBL document CHEMBL1961873, “Compounds: GSK PKIS; Assays: Nanosyn kinase panel” (2012).

Assay [1] deals with T1, 3-phosphoinositide-dependent protein kinase 1 (Homo sapiens) (UniProt O15530).
T1 sequence (whole entry): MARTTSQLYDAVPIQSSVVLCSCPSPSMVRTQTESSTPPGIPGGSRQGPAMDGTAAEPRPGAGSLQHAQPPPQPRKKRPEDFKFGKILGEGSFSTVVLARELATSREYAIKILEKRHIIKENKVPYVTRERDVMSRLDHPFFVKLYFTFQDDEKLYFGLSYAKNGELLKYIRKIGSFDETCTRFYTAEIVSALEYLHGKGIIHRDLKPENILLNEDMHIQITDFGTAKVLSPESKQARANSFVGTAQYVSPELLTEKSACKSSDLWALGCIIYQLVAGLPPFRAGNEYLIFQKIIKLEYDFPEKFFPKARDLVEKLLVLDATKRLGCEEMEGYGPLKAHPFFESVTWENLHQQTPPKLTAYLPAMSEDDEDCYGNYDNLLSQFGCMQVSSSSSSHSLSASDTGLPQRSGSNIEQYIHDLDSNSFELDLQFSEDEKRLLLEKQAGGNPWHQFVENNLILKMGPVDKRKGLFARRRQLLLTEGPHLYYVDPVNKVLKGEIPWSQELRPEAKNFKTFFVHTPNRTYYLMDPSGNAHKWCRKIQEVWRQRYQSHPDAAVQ
Particulars: at 0.1 µM.

For assay [2], the target named is cAMP-dependent protein kinase catalytic subunit alpha (Homo sapiens) (UniProt P17612). Particulars: at 0.1 µM.
Assay [3] shares this target. Particulars: at 1 µM.
Assay [4] concerns the target Protein kinase C alpha type (Homo sapiens) (UniProt P17252). Particulars: at 0.1 µM.
For assay [5] the target is unchanged. Particulars: at 1 µM.
Assay [6] concerns the target Protein kinase C beta type (Homo sapiens) (UniProt P05771). The settings on record: at 0.1 µM.
The target is the same in assay [7]. Particulars: at 1 µM.
Assay [8] concerns the target Protein kinase C eta type (Homo sapiens) (UniProt P24723). The settings on record: at 0.1 µM.
Assay [9] has the same target. The settings on record: at 1 µM.
In assay [10] the target is Protein kinase C gamma type (Homo sapiens) (UniProt P05129). The settings on record: at 0.1 µM.
Assay [11] shares this target. Particulars: at 1 µM.
The target of assay [12] is T2, Protein kinase C iota type (Homo sapiens) (UniProt P41743).
T2 sequence (whole entry): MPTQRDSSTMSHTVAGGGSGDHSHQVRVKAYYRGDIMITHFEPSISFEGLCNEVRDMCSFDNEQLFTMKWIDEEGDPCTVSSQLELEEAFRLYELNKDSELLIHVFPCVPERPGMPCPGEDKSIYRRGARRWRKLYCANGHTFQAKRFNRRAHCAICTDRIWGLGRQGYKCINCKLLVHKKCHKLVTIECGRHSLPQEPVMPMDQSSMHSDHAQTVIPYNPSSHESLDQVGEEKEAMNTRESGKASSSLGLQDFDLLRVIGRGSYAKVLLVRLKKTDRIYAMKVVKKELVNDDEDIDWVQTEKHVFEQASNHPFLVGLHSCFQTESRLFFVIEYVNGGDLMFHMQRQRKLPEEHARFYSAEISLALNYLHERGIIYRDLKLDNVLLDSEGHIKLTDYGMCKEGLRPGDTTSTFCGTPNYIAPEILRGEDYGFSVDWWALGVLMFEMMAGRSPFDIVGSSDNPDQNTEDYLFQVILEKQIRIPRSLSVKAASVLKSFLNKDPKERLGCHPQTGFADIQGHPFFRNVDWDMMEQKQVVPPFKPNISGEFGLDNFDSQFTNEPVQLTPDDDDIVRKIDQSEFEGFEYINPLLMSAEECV
Particulars: at 0.1 µM.

The target in assay [13] is T2, Protein kinase C iota type (Homo sapiens). Particulars: at 1 µM.
The target of assay [14] is Protein kinase C theta type (Homo sapiens) (UniProt Q04759). The settings on record: at 0.1 µM.
Protein kinase C theta type (Homo sapiens), sequence (Q04759 whole entry, looked up): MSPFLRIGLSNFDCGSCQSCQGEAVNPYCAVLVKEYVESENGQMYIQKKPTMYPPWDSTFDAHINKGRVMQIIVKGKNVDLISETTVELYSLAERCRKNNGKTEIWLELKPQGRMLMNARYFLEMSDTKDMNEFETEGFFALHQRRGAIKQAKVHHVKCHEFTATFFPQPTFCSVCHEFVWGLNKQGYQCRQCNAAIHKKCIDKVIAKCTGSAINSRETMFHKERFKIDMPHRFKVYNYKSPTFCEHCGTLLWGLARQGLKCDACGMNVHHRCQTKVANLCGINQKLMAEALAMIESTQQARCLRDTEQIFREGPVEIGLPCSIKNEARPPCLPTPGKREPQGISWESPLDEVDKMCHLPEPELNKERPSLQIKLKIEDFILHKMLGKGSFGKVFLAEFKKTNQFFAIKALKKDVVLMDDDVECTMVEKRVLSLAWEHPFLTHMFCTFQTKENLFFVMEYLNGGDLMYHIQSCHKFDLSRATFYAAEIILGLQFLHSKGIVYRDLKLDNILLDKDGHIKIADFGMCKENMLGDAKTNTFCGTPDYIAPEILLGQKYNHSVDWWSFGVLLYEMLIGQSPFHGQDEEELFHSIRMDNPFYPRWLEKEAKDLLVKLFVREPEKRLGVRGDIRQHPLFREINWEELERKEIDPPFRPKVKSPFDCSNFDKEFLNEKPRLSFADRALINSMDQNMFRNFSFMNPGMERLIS
For assay [15] the target is unchanged. The settings on record: at 1 µM.
In assay [16] the target is Protein kinase C beta type (Homo sapiens) (UniProt P05771). Particulars: at 0.1 µM. This is another data set of the same source.
Protein kinase C beta type (Homo sapiens), sequence (P05771 2-671 limits assumed): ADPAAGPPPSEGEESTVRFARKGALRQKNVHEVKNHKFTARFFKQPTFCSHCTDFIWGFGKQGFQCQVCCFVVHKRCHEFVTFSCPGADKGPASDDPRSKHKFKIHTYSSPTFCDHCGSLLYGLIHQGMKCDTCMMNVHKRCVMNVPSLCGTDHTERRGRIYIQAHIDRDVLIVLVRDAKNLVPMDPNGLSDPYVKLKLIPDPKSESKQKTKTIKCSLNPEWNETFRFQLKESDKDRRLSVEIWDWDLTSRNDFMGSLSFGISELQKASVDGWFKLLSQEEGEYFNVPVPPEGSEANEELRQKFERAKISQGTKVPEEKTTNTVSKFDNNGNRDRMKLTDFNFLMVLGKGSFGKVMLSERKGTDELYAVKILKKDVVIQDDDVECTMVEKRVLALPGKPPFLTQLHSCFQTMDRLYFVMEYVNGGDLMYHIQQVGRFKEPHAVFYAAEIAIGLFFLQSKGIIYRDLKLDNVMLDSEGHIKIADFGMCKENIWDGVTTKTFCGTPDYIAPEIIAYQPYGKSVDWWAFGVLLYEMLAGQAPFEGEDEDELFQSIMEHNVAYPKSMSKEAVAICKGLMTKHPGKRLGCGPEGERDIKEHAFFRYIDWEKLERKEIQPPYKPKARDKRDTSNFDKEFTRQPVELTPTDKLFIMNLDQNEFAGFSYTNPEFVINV
Assay [17] shares this target. Particulars: at 1 µM. This is another data set of the same source.
Assay [18] deals with T3, Serine/threonine-protein kinase D1 (Homo sapiens) (UniProt Q15139).
T3 sequence (whole entry): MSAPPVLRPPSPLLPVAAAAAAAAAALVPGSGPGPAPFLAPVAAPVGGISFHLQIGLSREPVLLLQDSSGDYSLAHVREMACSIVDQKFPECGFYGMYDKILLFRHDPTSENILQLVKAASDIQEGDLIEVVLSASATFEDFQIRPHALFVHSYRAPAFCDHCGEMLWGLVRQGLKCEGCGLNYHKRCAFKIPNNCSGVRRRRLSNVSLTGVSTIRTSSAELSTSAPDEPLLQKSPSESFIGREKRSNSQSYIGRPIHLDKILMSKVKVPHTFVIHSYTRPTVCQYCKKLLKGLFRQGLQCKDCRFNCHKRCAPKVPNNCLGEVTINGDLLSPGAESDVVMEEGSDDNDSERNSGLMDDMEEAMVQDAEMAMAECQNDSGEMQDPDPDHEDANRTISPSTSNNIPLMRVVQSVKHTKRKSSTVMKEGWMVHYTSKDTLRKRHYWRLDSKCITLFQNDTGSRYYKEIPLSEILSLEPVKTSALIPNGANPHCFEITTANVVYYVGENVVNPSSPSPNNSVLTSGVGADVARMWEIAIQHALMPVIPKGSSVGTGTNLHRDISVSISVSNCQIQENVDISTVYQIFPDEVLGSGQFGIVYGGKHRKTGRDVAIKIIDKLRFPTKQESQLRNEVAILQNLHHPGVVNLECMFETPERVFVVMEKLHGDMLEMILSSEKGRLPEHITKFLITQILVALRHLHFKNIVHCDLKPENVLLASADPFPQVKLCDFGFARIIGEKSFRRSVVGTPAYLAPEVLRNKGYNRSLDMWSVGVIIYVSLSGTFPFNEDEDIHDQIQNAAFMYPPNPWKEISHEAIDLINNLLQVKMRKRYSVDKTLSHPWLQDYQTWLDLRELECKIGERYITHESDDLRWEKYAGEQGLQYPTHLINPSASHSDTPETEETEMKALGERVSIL
The settings on record: at 0.1 µM.

The target of assay [19] is T3, Serine/threonine-protein kinase D1 (Homo sapiens). The settings on record: at 1 µM.
The target in assay [20] is T4, Serine/threonine-protein kinase D2 (Homo sapiens) (UniProt Q9BZL6).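 Also: reported percent inhibition values are means, part of the GSK PKIS kinase panel screen.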
T4 sequence (whole entry): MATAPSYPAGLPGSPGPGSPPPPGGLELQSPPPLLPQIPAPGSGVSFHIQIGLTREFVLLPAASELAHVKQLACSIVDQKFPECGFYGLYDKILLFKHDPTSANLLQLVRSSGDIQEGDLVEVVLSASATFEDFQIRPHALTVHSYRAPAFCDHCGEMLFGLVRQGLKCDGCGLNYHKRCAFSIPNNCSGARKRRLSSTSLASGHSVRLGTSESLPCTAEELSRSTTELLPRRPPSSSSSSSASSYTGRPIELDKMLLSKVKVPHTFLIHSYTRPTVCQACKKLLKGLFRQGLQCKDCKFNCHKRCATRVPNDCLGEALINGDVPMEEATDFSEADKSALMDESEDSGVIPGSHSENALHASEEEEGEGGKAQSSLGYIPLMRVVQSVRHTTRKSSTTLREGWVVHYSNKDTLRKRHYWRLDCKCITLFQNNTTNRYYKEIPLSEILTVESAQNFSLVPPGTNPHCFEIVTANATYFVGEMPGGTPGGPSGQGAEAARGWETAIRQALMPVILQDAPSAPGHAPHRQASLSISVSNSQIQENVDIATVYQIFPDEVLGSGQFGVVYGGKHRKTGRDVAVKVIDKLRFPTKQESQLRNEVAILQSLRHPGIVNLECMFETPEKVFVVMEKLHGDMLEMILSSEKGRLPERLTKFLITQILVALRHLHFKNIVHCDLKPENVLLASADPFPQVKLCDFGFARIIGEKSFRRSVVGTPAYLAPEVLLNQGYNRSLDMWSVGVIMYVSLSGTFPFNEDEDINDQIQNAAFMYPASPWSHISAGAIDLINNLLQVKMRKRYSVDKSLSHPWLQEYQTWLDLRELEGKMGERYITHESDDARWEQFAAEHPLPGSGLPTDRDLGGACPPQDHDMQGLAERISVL
Particulars: at 0.1 µM.

Protein kinase C eta type (Homo sapiens), sequence (P24723 whole entry): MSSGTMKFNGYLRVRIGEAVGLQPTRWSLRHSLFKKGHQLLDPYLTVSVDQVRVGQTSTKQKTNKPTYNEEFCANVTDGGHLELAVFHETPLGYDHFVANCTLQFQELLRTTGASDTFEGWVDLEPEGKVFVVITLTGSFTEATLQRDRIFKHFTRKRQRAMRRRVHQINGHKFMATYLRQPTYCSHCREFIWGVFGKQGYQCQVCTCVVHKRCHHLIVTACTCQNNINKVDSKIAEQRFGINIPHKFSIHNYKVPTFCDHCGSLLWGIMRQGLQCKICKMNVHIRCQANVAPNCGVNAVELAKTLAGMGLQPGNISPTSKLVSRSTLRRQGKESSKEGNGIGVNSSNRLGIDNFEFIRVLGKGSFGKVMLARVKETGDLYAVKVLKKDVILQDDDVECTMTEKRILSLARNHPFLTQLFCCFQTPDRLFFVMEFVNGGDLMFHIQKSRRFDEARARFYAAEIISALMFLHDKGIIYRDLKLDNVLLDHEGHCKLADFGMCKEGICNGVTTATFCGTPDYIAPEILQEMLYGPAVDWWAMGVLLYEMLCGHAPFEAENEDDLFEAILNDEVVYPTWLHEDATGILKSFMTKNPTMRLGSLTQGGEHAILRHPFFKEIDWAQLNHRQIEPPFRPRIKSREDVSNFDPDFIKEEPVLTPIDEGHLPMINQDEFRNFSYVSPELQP

As to `NS(=O)(=O)c1cccc(Nc2cc(-c3ccc(F)cc3)n[nH]2)c1`, the inhibition in [1] worked out at 0.96%; in assay [2], 5.01%; in assay [3] it was 6.49%; in [4] it was 0.02%; in [5], 1.69%; in assay [6], 2.83%. For the same compound, the inhibition in assay [7] came to 6%; in assay [8], 2.29%; in assay [9], 5.6%; in assay [10] it was 4.38%; in assay [11], 2.43%; in assay [12] it was 1.19%. Besides, the inhibition in [13] was 0.46%; in assay [14] it was 3.52%; in assay [15], 8.77%; in assay [16], 1.7%; in assay [17] it was 3.53%; in assay [18], -0.81%. Moreover, the inhibition in [19] was found to be 4.04%; in assay [20], 2.47%.

As to `C[C@@H](Oc1cc(-n2cnc3ccc(OCC4CCN(C)CC4)cc32)sc1C(N)=O)c1ccccc1C(F)(F)F`, the inhibition in assay [1] was 0.45%; in [2], -0.41%; in [3], 1.15%; in assay [4], 0.1%; in [5] it was 9.63%; in assay [6] it was 0.2%. Further, the inhibition in assay [7] is 5.91%; in assay [8] it was -5.73%; in [9], 5.16%; in assay [10], 3.29%; in [11], 7.81%; in [12], -1.38%. The inhibition was 0.4% in [13]; 2.09% in [14]; 19.4% in assay [15]; 2.07% in assay [16]; 18.8% in assay [17]; -0.56% in assay [18]. Also, the inhibition in assay [19] turned out to be 12.1%; in [20], 2.29%.

On to `CCn1c(-c2nonc2N)nc2ccc(F)cc21`, for which the inhibition in assay [1] is -0.67%; in [2] it was 2.75%; in assay [3], 6.34%; in [4], 1%; in assay [5] it was 1.33%; in assay [6] it was 2.61%. Further, the inhibition in assay [7] amounted to 15.6%; in [8], 6.39%; in assay [9] it was 26.6%; in assay [10], 4.75%; in [11], 5.71%; in assay [12], 2.23%. Also, the inhibition in assay [13] came out at 1.51%; in assay [14] it was 4.58%; in assay [15], 6.97%; in assay [16], 1.15%; in assay [17], 4.26%; in assay [18], 4.58%. The inhibition in assay [19] is 6.64%; in [20], 5.68%.

For `Nc1nccc(-c2c(-c3ccc(F)cc3)ncn2CCCN2CCOCC2)n1`, the inhibition in assay [1] is 0.38%; in [2] it was 3.31%; in [3] it was 9.33%; in assay [4], 0.84%; in [5], 4.5%; in [6] it was 1.5%. The inhibition is 7.05% in assay [7]; 4.26% in [8]; 7.49% in [9]; 3.25% in assay [10]; 6.84% in assay [11]; 3.1% in assay [12]. Further, the inhibition was found to be 3.21% in assay [13]; 2.24% in assay [14]; 3.31% in assay [15]; 3.01% in assay [16]; 7.42% in assay [17]; 4.07% in assay [18]. In addition, the inhibition in [19] is 5.03%; in [20], 5.14%.

On to `COc1cc(Nc2nccc(-c3cnn4ncccc34)n2)cc(OC)c1`, for which the inhibition in assay [1] was found to be 3.22%; in [2], 2.46%; in assay [3], 10.7%; in assay [4] it was 12.4%; in [5], 64%; in assay [6], 0.12%. The inhibition in assay [7] is 8.95%; in assay [8], 3.16%; in assay [9], 3.86%; in assay [10] it was 0.71%; in [11], 16.8%; in assay [12], -0.04%. In addition, the inhibition in [13] was found to be 0.62%; in assay [14], 0.09%; in [15], 6.77%; in assay [16], 1.8%; in [17] it was 16.9%; in [18] it was 1.77%. In addition, the inhibition in assay [19] came out at 16.4%; in [20], 2.57%.

Take `NS(=O)(=O)c1ccc(NC=C2C(=O)Nc3ccc4ncsc4c32)cc1`: the inhibition in assay [1] was determined as 30.1%; in [2], 2.64%; in [3], 11.8%; in [4] it was 1.14%; in assay [5], 8.8%; in [6], 0.12%. Also, the inhibition in assay [7] worked out at 2.75%; in assay [8], 6.21%; in assay [9], 4.18%; in [10], 3.84%; in [11], 9.7%; in assay [12], 2.56%. Besides, the inhibition in assay [13] was 5.28%; in assay [14], 3.44%; in assay [15], 11.8%; in [16], 2.28%; in [17] it was 6.13%; in [18], 28.5%. The inhibition in assay [19] was determined as 78.4%; in assay [20] it was 21.3%.

Turning to `COc1cc2ncnc(Nc3ccc(C)c(O)c3)c2cc1OC`, the inhibition in assay [1] was found to be 1.3%; in assay [2], 2.17%; in assay [3], 3.17%; in assay [4] it was 1.06%; in [5], 3.24%; in assay [6], 1.28%. For the same compound, the inhibition in assay [7] is 5.43%; in assay [8] it was 3.76%; in [9] it was 0.65%; in assay [10], 2.11%; in [11], 7.37%; in [12] it was 3.5%. Also, the inhibition was 1.78% in assay [13]; 3.41% in [14]; 5.28% in assay [15]; 2.8% in [16]; 5.81% in [17]; 4.73% in assay [18]. For the same compound, the inhibition is 9.92% in assay [19] and 5.41% in assay [20].
